The term inhibition denotes the change of the read-out against control, counted positive when it falls.

Some of the results follow. A number with no mark means an inactive call. Activity calls are given as the source filed them. No stated cut-off is given here; in the data, active means inhibition above about 19%; inactive means the rest.

The assay deals with Focal adhesion kinase 1 (Homo sapiens) (UniProt Q05397). Nature of the assay: human PTK2 activity blockers, single-point recheck – biochemical, confirmation (AID 794). The following applies: FAK kinase biochemical inhibition assay; at 7 µM; hits give high values.
Sequence of Focal adhesion kinase 1 (Homo sapiens) (Q05397 whole entry, looked up): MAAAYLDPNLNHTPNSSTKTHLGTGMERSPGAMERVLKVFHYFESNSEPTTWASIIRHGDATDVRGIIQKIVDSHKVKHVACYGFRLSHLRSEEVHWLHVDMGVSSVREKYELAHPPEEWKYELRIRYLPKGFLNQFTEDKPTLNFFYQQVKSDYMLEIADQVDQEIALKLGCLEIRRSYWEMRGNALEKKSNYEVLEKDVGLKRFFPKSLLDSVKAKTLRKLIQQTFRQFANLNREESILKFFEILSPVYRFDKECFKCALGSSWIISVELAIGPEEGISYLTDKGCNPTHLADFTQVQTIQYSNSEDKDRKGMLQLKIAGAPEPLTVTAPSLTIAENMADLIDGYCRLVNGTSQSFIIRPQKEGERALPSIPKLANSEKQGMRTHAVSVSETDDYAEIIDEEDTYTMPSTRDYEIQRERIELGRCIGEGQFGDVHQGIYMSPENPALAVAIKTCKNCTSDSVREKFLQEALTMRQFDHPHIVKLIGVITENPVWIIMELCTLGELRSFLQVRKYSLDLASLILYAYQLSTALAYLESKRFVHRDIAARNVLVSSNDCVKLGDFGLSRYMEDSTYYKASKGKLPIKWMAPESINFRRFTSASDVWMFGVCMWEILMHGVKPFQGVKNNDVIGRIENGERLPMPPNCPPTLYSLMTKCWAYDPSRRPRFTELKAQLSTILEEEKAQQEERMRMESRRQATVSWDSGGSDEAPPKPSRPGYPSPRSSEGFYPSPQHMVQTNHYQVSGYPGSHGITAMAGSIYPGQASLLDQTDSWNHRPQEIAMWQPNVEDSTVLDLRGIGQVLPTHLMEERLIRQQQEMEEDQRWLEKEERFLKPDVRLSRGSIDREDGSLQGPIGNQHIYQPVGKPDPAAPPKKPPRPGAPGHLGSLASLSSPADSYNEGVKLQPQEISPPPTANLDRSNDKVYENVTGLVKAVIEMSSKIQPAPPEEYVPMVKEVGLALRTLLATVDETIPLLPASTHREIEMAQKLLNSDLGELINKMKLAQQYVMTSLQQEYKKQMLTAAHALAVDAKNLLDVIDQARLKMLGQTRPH
Take `Cn1cccc1C(=O)Nc1nccs1`: the inhibition was 7.79%.
`Cc1ccc(-c2nn(C(C)(C)C)c3ncnc(N)c23)cc1`: the inhibition is 15.6%.
For the compound `Cn1c(CCN2CCCCCC2)nc2cc(NC(=O)Nc3ccccc3)ccc21`, the inhibition is 7.82%.
For `O=[N+]([O-])c1ccc(Oc2ccc(F)cc2Br)c2ccncc12` the value was 6.15%.
For `Fc1ccc(-c2ccc(-c3nn4c(-c5ccco5)nnc4s3)o2)cc1` the value was 5.37%; for `Nc1c(-c2ccc(F)cc2)cnc2ncnn12`, -3.73%; for `O=[N+]([O-])c1ccc(C=Nc2ccc(Cl)cc2Cl)s1`, 2.19%.
For `CC(=NCc1ccco1)C1=C(O)c2ccccc2C1=O` the value was 15.2%.
As for `COCCn1c(C)cc(C(=O)CSc2ncnc3sc4c(c23)CCC4)c1C`, the inhibition was 4.05%.
As for `CCc1ccccc1NC(=O)CSc1nnc([C@@H](NC(=O)OC(C)(C)C)C(C)CC)o1` (stereo not given in full), the inhibition is -1.72%.
For `Oc1ccccc1/C=N/n1c(-c2cccs2)n[nH]c1=S` the value was 8.74%; for `Cc1cc2cc3c(N)[nH]nc3nc2cc1C`, 20.5% (active).
For `COc1ccc(NC(=O)ON=C2c3ccccc3-c3ccccc32)cc1` the value was 6.77%; for `CCCOc1ccc(NC(=O)C2CCCNC2=O)cc1` (stereo not given), -2.48%.
For `CC(=O)c1ccc(Cc2ncc(C(F)(F)F)cc2Cl)s1` the value was -0.34%; for `COC(=O)c1c(NC(=O)CSc2nncs2)sc2c1CCCCC2`, 10.8%.
For the compound `Cc1cccn2c(=O)c3cc(C(=O)N4COCC4(C)C)n(C)c3nc12`, the inhibition is 6.3%.
In the case of `CCN(CC)S(=O)(=O)c1ccc2c3c(cccc13)C(=O)S2`, the inhibition is 14.7%.
For `COc1cc(N=Cc2c(O)[nH]c3ccccc23)cc(OC)c1OC` the value was 56.3% (active).
In the case of `O=C(Nc1ccc(-n2ccnc2P(=O)(O)c2ccccc2)cc1)c1ccccc1Br`, the inhibition is 16.2%.
As to `CCc1ccc2nc3sc(C(=O)Nc4nnc(CC)s4)c(N)c3cc2c1`, the inhibition is 16.1%.
For `Clc1ccccc1CSc1nnc(-c2ccco2)c(-c2ccco2)n1` the value was 8.81%.
For `Cc1cc(NC(=O)c2cnn3cccnc23)n(-c2ccccc2)n1` the value was 13.6%.
Turning to `Cc1ccc(-n2nc3ccc(NC(=O)/C=C/c4ccco4)cc3n2)cc1C`, the inhibition was 5.82%.
For `CCN(CC)S(=O)(=O)c1cc([N+](=O)[O-])ccc1NNC(=O)Nc1ccccc1` the value was 19.2% (active).

The record behind these values is PubChem BioAssay AID794 (The Scripps Research Institute Molecular Screening Center, 2007).
